# Reference: the supplement of paper PMC12339681
# Structures can show the parent of a compound that is named as a salt.
# System: PBMC-derived induced microglia-like cells (piMGLC)
# Assay: synaptosome phagocytic index relative to DMSO control (fraction of DMSO); higher = more phagocytosis
# Details: concentration: 10 uM (2 uM for compounds listed in Table S2); pretreatment time: 24 h; assay time: 3 h
row,Structure (SMILES),synaptosome phagocytic index
1,CC[C@@]12C=C(C(=O)O)n3c4c(c5ccccc53)CCN(CCC1)[C@H]42 [Apovincaminic_acid_(hydrochloride_salt)],0.745
2,N=C(N)NC(=O)Cc1c(Cl)cccc1Cl [Guanfacine_(hydrochloride)],1.13
3,O=C(Oc1ccccc1C(=O)O)c1ccccc1O [Salsalate],0.409
4,Nc1nc(Cl)nc2c1ncn2[C@H]1C[C@H](O)[C@@H](CO)O1 [Cladribine],1.1
5,O=C1NC(c2ccccc2)(c2ccccc2)C(=O)N1COP(=O)(O)O [Fosphenytoin_(disodium)],0.487
6,NC(=O)c1cn(Cc2c(F)cccc2F)nn1 [Rufinamide],0.654
7,CNC(=O)c1cc(Oc2ccc3nc(N[C@@H]4CCCC[C@H]4O)sc3c2)ccn1,1.21
8,N#Cc1ccc2[nH]cc(CCCCN3CCN(c4ccc5oc(C(N)=O)cc5c4)CC3)c2c1 [Vilazodone],0.195
9,CCCCC1C(=O)N(c2ccccc2)N(c2ccccc2)C1=O [Phenylbutazone],0.797
10,CC12CC3CC(C)(C1)CC(N)(C3)C2 [Memantine_(hydrochloride)],0.724
11,CC(=O)NCCCS(=O)(=O)O [Acamprosate_(calcium)],0.864
12,CO[C@H]1C[C@@H]2CC[C@@H](C)[C@@](O)(O2)C(=O)C(=O)N2CCCC[C@H]2C(=O)O[C@H]([C@H](C)C[C@@H]2CC[C@@H](OCCO)[C@H](OC)C2)CC(=O)[C@H](C)/C=C(\C)[C@@H](O)[C@@H](OC)C(=O)[C@H](C)C[C@H](C)/C=C/C=C/C=C/1C [Everolimus],0.223
